Experimental data reported in PubChem BioAssay (EPA / NIEHS).
Results filed as inconclusive are left out. The source made the active and inactive calls. Rule for the calls, unless noted: active = hit-call score of the fitted dose curve at least 0.9, where 1 is the maximum; inactive = score below 0.9.

Assays:
[1] = molecular target: Nuclear respiratory factor 1 (Homo sapiens) (UniProt Q16656); assay: ATG_NRF1_CIS: Attagene CIS-FACTORIAL HepG2 Assay for human Nuclear Respiratory Factor 1 (NRF1) Orphan Gene (AID 2282987); settings: HepG2 NRF1 cis-element reporter, Attagene multiplex; actives raise or lower the signal
Nuclear respiratory factor 1 (Homo sapiens), sequence (Q16656 whole entry, looked up): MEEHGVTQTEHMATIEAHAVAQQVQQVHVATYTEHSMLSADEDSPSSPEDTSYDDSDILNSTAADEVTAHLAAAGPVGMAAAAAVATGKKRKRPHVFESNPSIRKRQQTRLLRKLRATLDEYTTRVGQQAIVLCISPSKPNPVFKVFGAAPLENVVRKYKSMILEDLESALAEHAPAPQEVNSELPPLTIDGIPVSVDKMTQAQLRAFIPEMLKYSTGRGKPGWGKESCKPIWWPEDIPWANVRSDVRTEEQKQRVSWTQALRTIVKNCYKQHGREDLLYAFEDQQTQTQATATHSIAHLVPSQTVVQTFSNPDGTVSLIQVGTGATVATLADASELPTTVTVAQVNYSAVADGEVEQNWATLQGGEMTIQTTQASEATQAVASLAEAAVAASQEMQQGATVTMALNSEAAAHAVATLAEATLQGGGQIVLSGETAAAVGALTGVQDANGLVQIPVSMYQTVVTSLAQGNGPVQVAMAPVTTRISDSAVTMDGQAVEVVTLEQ
Outline: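 Transcriptional reporter readout, one component of a 52-endpoint multiplexed HepG2 panel. Exposure 24 h; mRNA detected via RT-PCR and fluorescent capillary electrophoresis; fitting in both directions against DMSO.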

[2] = ATG_NFI_CIS: Attagene CIS-FACTORIAL HepG2 Assay for human Nuclear Factor I (NFI) (AID 2282989); settings: HepG2 cis-regulatory reporter, NFI response element transcription; actives raise or lower the signal
Outline: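 HepG2, transient MRTU, 24 h exposure; RNA→cDNA→PCR→FAM label→HpaI→CE fluorescence. Bidirectional fit, DMSO = baseline.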

[3] = molecular target: Myc proto-oncogene protein (Homo sapiens) (UniProt P01106); assay: ATG_Myc_CIS: Attagene CIS-FACTORIAL HepG2 Assay for human Myelocytomatosis (Myc) Proto-Oncogene Transcription Factor (AID 2282990); settings: HepG2, Attagene cis-reporter transcription factor activity; actives raise or lower the signal
Myc proto-oncogene protein (Homo sapiens), sequence (P01106 whole entry, looked up): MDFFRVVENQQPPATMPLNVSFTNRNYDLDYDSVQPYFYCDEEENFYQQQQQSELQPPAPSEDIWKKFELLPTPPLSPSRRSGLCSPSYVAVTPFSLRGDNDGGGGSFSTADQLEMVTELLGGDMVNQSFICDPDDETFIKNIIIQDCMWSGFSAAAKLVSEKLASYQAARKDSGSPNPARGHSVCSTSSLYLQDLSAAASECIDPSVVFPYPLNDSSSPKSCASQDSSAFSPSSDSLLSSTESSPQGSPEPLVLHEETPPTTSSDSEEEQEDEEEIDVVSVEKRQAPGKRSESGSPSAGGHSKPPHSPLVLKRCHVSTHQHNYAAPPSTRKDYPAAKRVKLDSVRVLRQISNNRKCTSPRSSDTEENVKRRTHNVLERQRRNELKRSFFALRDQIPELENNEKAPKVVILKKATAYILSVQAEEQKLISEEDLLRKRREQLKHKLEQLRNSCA
Outline: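 DMSO-normalised, bidirectionally fitted reporter mRNA signal. HepG2 cells transfected with cis reporter constructs, treated 24 h; transcripts detected by RT-PCR, 6-FAM primer extension and CE.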

[4] = ATG_NF_kB_CIS: Attagene CIS-FACTORIAL HepG2 Assay for human Nuclear Factor Kappa B (NF-kB) (AID 2282991); settings: HepG2 Attagene cis-factorial NF-kB reporter mRNA; actives raise or lower the signal
Outline: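 HepG2, transient multi-reporter transfection, cis promoter elements (endogenous TFs). 24 h exposure. Total RNA → RT → PCR → 6-FAM label → HpaI → CE. Gain/loss vs DMSO.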

[5] = ATG_NRF2_ARE_CIS: Attagene CIS-FACTORIAL HepG2 Assay for human Nuclear Factor Erythroid 2 Related Factor 2 (NFR2) response to Antioxidant Response Elements (ARE) (AID 2282992); settings: HepG2 Attagene ARE/NRF2 reporter, transcription factor activity; actives raise or lower the signal;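 for AC50: reporter mRNA level measured by RT-PCR and capillary electrophoresis fluorescence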
Outline: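 Readout: reporter mRNA quantified by RT-PCR plus FAM-labelled primer extension, HpaI digestion and capillary electrophoresis, 24 h after dosing transfected HepG2 cells. Gain or loss of signal is fitted bidirectionally against DMSO baseline.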

[6] = ATG_Oct_MLP_CIS: Attagene CIS-FACTORIAL HepG2 Assay for human Octamer-Binding Transcription Factor (Oct) (AID 2282993); settings: HepG2 Attagene cis-factorial Oct reporter, mRNA; actives raise or lower the signal
Outline: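 Multiplexed cis-reporter assay in human liver HepG2 cells, 24 h incubation. Reporter RNA amplified and labelled, then resolved by capillary electrophoresis; DMSO serves as negative control and baseline.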

[7] = molecular target: Cellular tumor antigen p53 (Homo sapiens) (UniProt P04637); assay: ATG_p53_CIS: Attagene CIS-FACTORIAL HepG2 Assay for human p53 Transcription Factor (AID 2282994); settings: HepG2 p53 cis-element reporter, Attagene mRNA; actives raise or lower the signal
Cellular tumor antigen p53 (Homo sapiens), sequence (P04637 whole entry, looked up): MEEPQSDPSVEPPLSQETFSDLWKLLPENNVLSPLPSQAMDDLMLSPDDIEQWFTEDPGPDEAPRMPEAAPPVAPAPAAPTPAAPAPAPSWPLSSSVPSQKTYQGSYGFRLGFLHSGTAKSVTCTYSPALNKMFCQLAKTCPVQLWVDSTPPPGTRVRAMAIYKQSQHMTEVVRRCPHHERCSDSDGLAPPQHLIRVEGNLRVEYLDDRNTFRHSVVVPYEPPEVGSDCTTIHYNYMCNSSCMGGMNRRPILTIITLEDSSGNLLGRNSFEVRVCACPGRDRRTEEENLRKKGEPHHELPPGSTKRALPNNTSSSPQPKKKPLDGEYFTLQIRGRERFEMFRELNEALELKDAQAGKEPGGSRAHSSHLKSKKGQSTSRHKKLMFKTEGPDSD
Outline: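 Read-out: reporter mRNA by RT-PCR plus capillary electrophoresis with fluorescence detection. Human HepG2 liver cells carried transfected multi-reporter cis-element constructs, dosed 24 h. Gain or loss of signal fitted bidirectionally against DMSO control.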

[8] = molecular target: human Peroxisome Proliferator-activated Receptor alpha (PPARa), PPARA (gene 5465) (UniProt Q07869); assay: ATG_PPARa_TRANS: Attagene TRANS-FACTORIAL HepG2 Assay for human Peroxisome Proliferator-activated Receptor alpha (PPARa) (AID 2283001; active = hit-call score of the fitted dose curve at least 0.9, where 1 is the maximum;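 for AC50: potency for gain of reporter signal over DMSO so agonist or activator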)
human Peroxisome Proliferator-activated Receptor alpha (PPARa), PPARA (gene 5465), sequence (Q07869 whole entry, looked up, the tested form may be a part): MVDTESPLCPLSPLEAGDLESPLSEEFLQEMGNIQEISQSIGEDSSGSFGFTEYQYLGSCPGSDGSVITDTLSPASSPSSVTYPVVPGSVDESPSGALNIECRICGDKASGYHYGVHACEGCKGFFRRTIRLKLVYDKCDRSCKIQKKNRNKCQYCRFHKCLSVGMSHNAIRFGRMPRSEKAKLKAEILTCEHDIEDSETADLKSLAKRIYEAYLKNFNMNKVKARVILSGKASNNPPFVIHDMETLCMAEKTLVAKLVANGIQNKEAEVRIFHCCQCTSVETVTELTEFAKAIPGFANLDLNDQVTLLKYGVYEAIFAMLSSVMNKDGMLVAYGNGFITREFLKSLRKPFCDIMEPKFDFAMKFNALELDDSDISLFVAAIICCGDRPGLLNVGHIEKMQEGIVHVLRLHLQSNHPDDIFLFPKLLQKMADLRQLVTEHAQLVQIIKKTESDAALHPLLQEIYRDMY
Outline: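 Exposure: 24 h, transiently transfected HepG2 cells. Endpoint: GAL4-UAS reporter mRNA, RT-PCR with capillary electrophoresis fluorescence. Baseline: DMSO; increases fitted.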

[9] = molecular target: human Peroxisome Proliferator-activated Receptor delta (PPARd), PPARD (gene 5467) (UniProt Q03181); assay: ATG_PPARd_TRANS: Attagene TRANS-FACTORIAL HepG2 Assay for human Peroxisome Proliferator-activated Receptor delta (PPARd) (AID 2283002; active = hit-call score of the fitted dose curve at least 0.9, where 1 is the maximum)
human Peroxisome Proliferator-activated Receptor delta (PPARd), PPARD (gene 5467), sequence (Q03181 whole entry, looked up, the tested form may be a part): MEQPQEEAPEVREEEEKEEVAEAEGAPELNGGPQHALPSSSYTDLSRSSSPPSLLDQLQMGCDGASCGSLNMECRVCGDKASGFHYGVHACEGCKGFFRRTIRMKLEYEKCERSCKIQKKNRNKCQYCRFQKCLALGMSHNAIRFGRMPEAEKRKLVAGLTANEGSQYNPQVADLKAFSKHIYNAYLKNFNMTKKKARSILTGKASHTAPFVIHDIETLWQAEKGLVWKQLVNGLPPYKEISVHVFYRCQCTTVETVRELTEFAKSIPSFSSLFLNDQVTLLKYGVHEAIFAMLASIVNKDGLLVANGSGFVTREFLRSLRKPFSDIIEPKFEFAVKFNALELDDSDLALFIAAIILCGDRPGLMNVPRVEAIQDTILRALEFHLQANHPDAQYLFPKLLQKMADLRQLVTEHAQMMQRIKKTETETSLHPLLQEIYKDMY
Outline: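 Measured quantity: GAL4-UAS reporter transcript induction in HepG2 after 24 h chemical dosing, with NR-Gal4 chimeras supplied by transient transfection. Detection by RT-PCR and capillary electrophoresis; upward fit against DMSO.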

[10] = molecular target: human Retinoic Acid Receptor beta (RARb), RARB (gene 5915) (UniProt P10826); assay: ATG_RARb_TRANS: Attagene TRANS-FACTORIAL HepG2 Assay for human Retinoic Acid Receptor beta (AID 2283004; active = hit-call score of the fitted dose curve at least 0.9, where 1 is the maximum)
human Retinoic Acid Receptor beta (RARb), RARB (gene 5915), sequence (P10826 whole entry, looked up, the tested form may be a part): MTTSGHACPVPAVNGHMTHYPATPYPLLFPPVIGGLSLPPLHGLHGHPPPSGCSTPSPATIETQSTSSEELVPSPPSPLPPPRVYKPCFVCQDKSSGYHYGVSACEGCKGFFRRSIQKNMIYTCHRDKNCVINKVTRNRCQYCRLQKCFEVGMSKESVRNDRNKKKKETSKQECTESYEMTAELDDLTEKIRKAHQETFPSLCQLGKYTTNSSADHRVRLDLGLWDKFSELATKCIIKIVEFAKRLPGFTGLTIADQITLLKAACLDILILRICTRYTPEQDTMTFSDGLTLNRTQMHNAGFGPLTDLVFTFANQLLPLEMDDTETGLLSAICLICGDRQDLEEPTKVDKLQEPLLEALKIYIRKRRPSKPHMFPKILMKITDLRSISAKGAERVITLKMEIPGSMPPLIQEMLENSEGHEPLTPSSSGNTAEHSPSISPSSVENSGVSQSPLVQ
Outline: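 Readout is reporter mRNA induction: RNA reverse-transcribed, PCR-amplified, FAM-labelled, HpaI-cut and resolved by capillary electrophoresis. Transiently transfected HepG2 cells carrying exogenous NR–Gal4 chimeras were dosed for 24 h; activity fitted upward relative to DMSO.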

[11] = molecular target: Retinoic acid receptor alpha (Homo sapiens) (UniProt P10276); assay: ATG_RARa_TRANS: Attagene TRANS-FACTORIAL HepG2 Assay for human Retinoic Acid Receptor alpha (RARa) (AID 2283005; active = hit-call score of the fitted dose curve at least 0.9, where 1 is the maximum)
Retinoic acid receptor alpha (Homo sapiens), sequence (P10276 whole entry, looked up, the tested form may be a part): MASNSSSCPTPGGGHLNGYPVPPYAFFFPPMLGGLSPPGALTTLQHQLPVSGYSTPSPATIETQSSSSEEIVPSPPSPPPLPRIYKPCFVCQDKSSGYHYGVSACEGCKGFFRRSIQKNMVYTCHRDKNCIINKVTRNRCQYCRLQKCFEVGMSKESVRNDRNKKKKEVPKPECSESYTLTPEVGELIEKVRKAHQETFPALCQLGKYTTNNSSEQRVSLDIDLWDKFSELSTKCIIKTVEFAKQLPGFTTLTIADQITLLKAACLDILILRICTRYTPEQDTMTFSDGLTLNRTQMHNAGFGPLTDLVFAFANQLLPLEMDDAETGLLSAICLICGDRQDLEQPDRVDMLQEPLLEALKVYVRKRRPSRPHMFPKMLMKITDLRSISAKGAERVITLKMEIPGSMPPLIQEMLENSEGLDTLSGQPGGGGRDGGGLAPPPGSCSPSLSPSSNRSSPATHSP
Outline: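 HepG2 cells transiently transfected with multiple reporter units expressing chimeric RARα-GAL4 fusion, with GAL4-UAS-driven reporters. After 24 h compound exposure, reporter mRNA induction quantified by RT-PCR and capillary electrophoresis with fluorescent labeling; gain-of-signal fitted relative to DMSO control.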

[12] = molecular target: Peroxisome proliferator-activated receptor gamma (Homo sapiens) (UniProt P37231); assay: ATG_PPARg_TRANS: Attagene TRANS-FACTORIAL HepG2 Assay for human Peroxisome Proliferator-activated Receptor-gamma (PPARg) (AID 2283007; active = hit-call score of the fitted dose curve at least 0.9, where 1 is the maximum)
Peroxisome proliferator-activated receptor gamma (Homo sapiens), sequence (P37231 whole entry, looked up): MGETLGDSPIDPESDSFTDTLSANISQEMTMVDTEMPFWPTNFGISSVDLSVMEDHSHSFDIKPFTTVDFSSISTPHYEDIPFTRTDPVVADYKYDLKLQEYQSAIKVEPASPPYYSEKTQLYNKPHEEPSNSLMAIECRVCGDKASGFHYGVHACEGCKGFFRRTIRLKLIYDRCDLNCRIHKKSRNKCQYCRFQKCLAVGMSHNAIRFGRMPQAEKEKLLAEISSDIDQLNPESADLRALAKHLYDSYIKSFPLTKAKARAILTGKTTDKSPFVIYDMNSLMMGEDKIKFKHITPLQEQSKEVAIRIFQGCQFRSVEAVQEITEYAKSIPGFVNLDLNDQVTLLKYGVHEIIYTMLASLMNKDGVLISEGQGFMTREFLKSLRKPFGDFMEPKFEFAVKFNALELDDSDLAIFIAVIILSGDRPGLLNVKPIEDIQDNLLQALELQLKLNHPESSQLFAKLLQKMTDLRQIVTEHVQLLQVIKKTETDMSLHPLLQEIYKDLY
Outline: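 Multiplexed reporter transcription units in HepG2, 24 h dosing, reporter transcripts quantified by fluorescent RT-PCR and capillary electrophoresis. Increase over DMSO scored.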

[13] = molecular target: Nuclear receptor subfamily 1 group I member 2 (Homo sapiens) (UniProt O75469); assay: ATG_PXR_TRANS: Attagene TRANS-FACTORIAL HepG2 Assay for human Pregnane X Receptor (PXR) (AID 2283008; active = hit-call score of the fitted dose curve at least 0.9, where 1 is the maximum)
Nuclear receptor subfamily 1 group I member 2 (Homo sapiens), sequence (O75469 whole entry, looked up, the tested form may be a part): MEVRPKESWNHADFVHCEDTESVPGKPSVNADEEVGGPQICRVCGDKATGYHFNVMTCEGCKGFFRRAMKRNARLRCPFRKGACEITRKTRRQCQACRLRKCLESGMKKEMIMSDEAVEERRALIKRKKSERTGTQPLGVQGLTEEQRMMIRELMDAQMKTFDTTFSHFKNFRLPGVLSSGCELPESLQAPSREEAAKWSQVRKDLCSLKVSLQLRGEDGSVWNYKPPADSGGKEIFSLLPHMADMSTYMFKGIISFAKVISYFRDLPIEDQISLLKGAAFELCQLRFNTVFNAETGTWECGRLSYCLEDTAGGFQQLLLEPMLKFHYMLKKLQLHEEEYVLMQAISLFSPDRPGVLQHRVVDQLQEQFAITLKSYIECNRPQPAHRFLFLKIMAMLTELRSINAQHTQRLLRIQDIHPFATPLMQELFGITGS
Outline: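 Trans-factorial format: exogenous NR-Gal4 fusion activity, not endogenous factor, in transfected human HepG2 liver cells. After 24 h dosing, RNA isolated, reverse-transcribed, amplified and resolved by capillary electrophoresis; induction scored versus DMSO.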

[14] = molecular target: human Retinoic Acid Receptor gamma (RARg), RARG (gene 5916) (UniProt P13631); assay: ATG_RARg_TRANS: Attagene TRANS-FACTORIAL HepG2 Assay for human Retinoic Acid Receptor gamma (RARg) (AID 2283009; active = hit-call score of the fitted dose curve at least 0.9, where 1 is the maximum)
human Retinoic Acid Receptor gamma (RARg), RARG (gene 5916), sequence (P13631 whole entry, looked up, the tested form may be a part): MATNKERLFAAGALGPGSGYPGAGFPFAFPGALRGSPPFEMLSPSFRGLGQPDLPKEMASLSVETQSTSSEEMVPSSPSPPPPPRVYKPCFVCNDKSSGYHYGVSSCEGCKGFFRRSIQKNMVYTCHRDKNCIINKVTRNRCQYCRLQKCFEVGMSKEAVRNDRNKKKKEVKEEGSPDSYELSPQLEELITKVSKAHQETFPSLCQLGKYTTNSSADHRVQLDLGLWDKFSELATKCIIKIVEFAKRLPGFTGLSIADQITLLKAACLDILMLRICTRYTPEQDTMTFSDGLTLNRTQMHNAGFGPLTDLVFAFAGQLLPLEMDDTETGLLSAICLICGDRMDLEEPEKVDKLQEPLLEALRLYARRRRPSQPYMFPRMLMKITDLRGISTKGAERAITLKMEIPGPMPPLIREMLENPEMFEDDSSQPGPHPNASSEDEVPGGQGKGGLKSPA
Outline: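 Gain-of-signal relative to DMSO is reported from fluorescent capillary electrophoresis of RT-PCR reporter products. These came from HepG2 cells expressing transfected RARg-GAL4 chimeras with UAS reporters, harvested 24 h after dosing.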

[15] = BSK_3C_Proliferation: Cell Proliferation Assessment in the BioMAP Diversity Plus: 3C Assay (AID 2283006); settings: primary human endothelial cells (HUVEC);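 for AC50: potency may reflect either rise or fall in cell number versus DMSO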
Outline: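 Measured here: sulforhodamine B (0.1%) staining of TCA-fixed sub-confluent umbilical vein endothelial cultures 48 h post-dosing, absorbance 560 nm. DMSO served as negative control and baseline; both signal gain and loss were modelled.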

[16] = BSK_3C_TissueFactor: BioMAP Diversity Plus: 3C Assay for Tissue Factor Biomarker Activity (AID 2282997); settings: BioMAP 3C HUVEC, tissue factor biomarker readout; actives raise or lower the signal
Outline: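 HUVEC, 3C system, 24 h post-dose; Tissue Factor by ELISA; bidirectional fit vs DMSO baseline.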

[17] = BSK_3C_uPAR: BioMAP Diversity Plus: 3C Assay for Urokinase-type plasminogen activator receptor (uPAR) Biomarker Activity (AID 2282998); settings: BioMAP 3C HUVEC, uPAR biomarker ELISA; actives raise or lower the signal
Outline: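 Dose primary human umbilical vein endothelial cells, incubate 24 h, measure cell-surface uPAR by ELISA, then fit the signal in both directions against the DMSO negative control.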

[18] = BSK_3C_VCAM1: BioMAP Diversity Plus: 3C Assay for Vascular cell adhesion molecule 1 (VCAM1) Biomarker Activity (AID 2282999); settings: BioMAP 3C HUVEC, VCAM1 ELISA, cytokine-stimulated; actives raise or lower the signal
Outline: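 Vascular primary endothelium (human umbilical vein) was exposed to chemicals and assayed 24 h later. VCAM-1 levels came from ELISA, with DMSO serving as baseline for bidirectional fitting.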

[19] = BSK_4H_Eotaxin3: BioMAP Diversity Plus: 4H Assay for Eotaxin 3 Biomarker Activity (AID 2283000); settings: primary human endothelial cells (HUVEC); actives raise or lower the signal;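 note: CCL26 protein level quantified by ELISA in parallel with SRB cytotoxicity check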
Outline: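 Readout is Eotaxin-3 (CCL26) level by ELISA in primary human umbilical vein endothelial cells harvested 24 h after chemical exposure; activity fitted in both directions against DMSO control.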

[20] = read-out: Intercellular Adhesion Molecule 1 (ICAM1), ICAM1 (gene 3383); assay: BSK_3C_ICAM1: BioMAP Diversity Plus: 3C Assay for Intercellular Adhesion Molecule 1 (ICAM1) Biomarker Activity (AID 2283003); settings: primary human endothelial cells (HUVEC); actives raise or lower the signal
Outline: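 Using DMSO as baseline, bidirectional curve fitting was applied to ICAM-1 ELISA signals from HUVEC in the 3C system, measured 24 h after compound addition.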

Measured: AC50

COc1cc(CCC(=O)CC(=O)CCc2ccc(O)c(OC)c2)ccc1O
active: [5] 24.8 µM | [6] 68.8 µM | [7] 100 µM | [12] 4.39 µM | [13] 5.26 µM
not listed: [15] | [16] | [17] | [18] | [19] | [20]
inactive: all other assays above

Cc1ccc(S(=O)(=O)O)c(C)c1
inactive: [1] | [2] | [3] | [4] | [5] | [6] | [7] | [8] | [9] | [12] | [13]

FC(F)(I)C(F)(F)C(F)(F)C(F)(F)C(F)(F)C(F)(F)I
active: [5] 11.1 µM | [8] 27.3 µM | [15] 12.9 µM [middle of 5 runs] | [12] 14.4 µM | [13] 33.4 µM
inactive: [1] | [2] | [3] | [4] | [6] | [7] | [9]

CN1CCN(c2ccccc2/C=C2\SCCN(c3ccc(Cl)c(Cl)c3)C2=O)CC1
active: [5] 3.7 µM | [16] 6.4 µM | [17] 16.2 µM | [15] 5.3 µM | [12] 0.865 µM | [13] 3.7 µM
not listed: [8] | [9] | [10] | [11] | [14]
inactive: all other assays above

OC1CCCCC1
not listed: [4] | [10] | [11] | [12] | [13] | [14]
inactive: all other assays above

Cc1cc(C)c(O)c(C)c1
active: [5] 27.7 µM | [6] 100 µM
not listed: [4] | [9]
inactive: all other assays above
